A selection: hits, their analogues and other compounds. The true share with any hit is near 21%.
TDP1 cell CPT – growth inhibition of DT40 Tdp1-/-;hTDP1 cells with camptothecin (screen for TDP1 inhibitors). chicken DT40 Tdp1-/-;hTDP1 cells + 20 nM CPT, ATP luminescence, 48 h. Potency, µM (titrated, usually from 46.2 µM), for the others: at the highest dose activity change, negative = growth inhibition, most hits filed as inhibitors. 420,000 tested, 12% active; also: potency is read from the fitted curve at half-maximal effect; nearly all actives have a fitted effect of over 55% in size
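Chicken DT40 Tdp1-/- cells complemented with human TDP1, 400 cells/well, exposed to compounds plus 20 nM camptothecin for at least 48 h at 37 C; viability read as ATP content by CellTiter-Glo luminescence.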
IL1B secr inh – blocks inflammasome-driven IL-1 beta release; 360,000 tested, 4.7% active; THP-1 LPS/ATP IL-1B secretion, AlphaLISA, 16 h; hits give low values; activity change, % at 57.5 µM; in the data active = activity change below about -50%; inconclusive = mostly about -30% to -49%
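THP-1 cells pretreated 1 hr with compounds (up to 57.5 uM final), then stimulated with LPS (250 ng/mL final) plus ATP (1.25 mM final); secreted IL-1B measured by AlphaLISA after 16 hr, decreased signal indicating inhibition.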
ELG1 DNA repair – ELG1-dependent DNA repair inhibition; HEK293T ELG1-luciferase reporter, luminescence, 16 h; DNA damage induced by 5-fluorouridine; Potency, µM (highest dose often 46.1 µM), without a hit: at the top dose activity change, negative = inhibition, actives largely listed as inhibitors; 330,000 tested, 2.3% active; also: potency is read from the fitted curve at half-maximal effect; nearly all actives have a fitted effect of over 55% in size
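DMSO vehicle served as the neutral condition. Each well held 2,000 cells given 5-fluorouridine plus compound; after 16 hr at 37 °C/5% CO2, ONE-Glo was added and luciferase measured 30 min later.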
RORgamma inh – ROR gamma (mouse) transcription inhibition; P51450; Drosophila S2 Gal4-RORgamma UAS-luciferase reporter, 20 h; Potency, µM (titrated, usually from 53.6 µM), without a hit: at the top dose activity change, negative = inhibition, hits mostly inhibitors; 310,000 tested, 5.4% active; AID 2551; also: potency is read from the fitted curve at half-maximal effect; nearly all actives have a fitted effect of over 60% in size
Target sequence (P51450 whole entry, looked up, the tested form may be a part): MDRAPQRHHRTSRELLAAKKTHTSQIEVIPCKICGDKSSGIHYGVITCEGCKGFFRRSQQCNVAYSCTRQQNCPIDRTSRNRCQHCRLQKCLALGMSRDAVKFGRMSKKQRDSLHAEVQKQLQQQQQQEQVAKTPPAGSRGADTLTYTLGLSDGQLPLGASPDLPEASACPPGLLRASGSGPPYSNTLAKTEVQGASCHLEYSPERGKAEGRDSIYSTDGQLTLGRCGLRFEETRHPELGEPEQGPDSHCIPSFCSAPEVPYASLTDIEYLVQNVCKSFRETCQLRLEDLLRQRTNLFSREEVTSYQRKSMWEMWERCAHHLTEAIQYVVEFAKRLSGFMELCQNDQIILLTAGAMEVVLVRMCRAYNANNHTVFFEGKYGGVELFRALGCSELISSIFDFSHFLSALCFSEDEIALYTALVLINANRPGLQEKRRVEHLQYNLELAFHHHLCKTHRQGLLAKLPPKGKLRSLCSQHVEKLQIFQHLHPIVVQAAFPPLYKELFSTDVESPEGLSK
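Drosophila S2 cells stably expressing Gal4-DBD/mouse RORγ fusion under metallothionein promoter plus UAS-luciferase; compound 1 h, then 700 uM CuSO4 induction for 20 h at ambient temperature; inhibition read as reduced luminescence.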
Gal4-VP16 FLuc – counter-screen for ROR gamma inhibitors: Gal4-VP16 reporter. Drosophila S2 Gal4-VP16 UAS-luciferase, luminescence, 20 h. Potency, µM (titrated, usually from 53.6 µM), inactives show at the top dose activity, negative = inhibition, most hits filed as inhibitors. 310,000 tested, 3.5% active. AID 2546;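 also: Gal4-VP16 expression switched on by copper sulfate through the metallothionein promoter; potency is read from the fitted curve at half-maximal effect; nearly all actives have a fitted effect of over 50% in size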
TDP1 cell noCPT – qHTS for Inhibitors of human tyrosyl-DNA phosphodiesterase 1 (TDP1): qHTS in cells in absence of CPT; 420,000 tested, 15% active; AID 686978, 2013; Potency, µM (series often up to 46.2 µM), inactives show at the top dose activity change, negative = growth inhibition, most hits filed as inhibitors; DT40 Tdp1-/- hTDP1 cells, no CPT, ATP luminescence, 48 h; also: potency is read from the fitted curve at half-maximal effect; nearly all actives have a fitted effect of over 55% in size
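Growth kinetics read by CellTiter-Glo luminescence after ≥48 hr at 37 °C. Cells: DT40 Tdp1-/- stably carrying human TDP1, 400 per well, compound exposure in the absence of CPT (DMSO vehicle).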
* marks the source's active call; other numbers are inactive results; i = inactive; ? = inconclusive; nt = no result given; [ ] = another dose, or the depositor's remark. Unless noted, calls follow the shape of the dose curve; as a rule, active = well fitted curve in the direction sought with a large enough effect; inconclusive = small, poorly fitted or top-dose-only effect, or another doubt; inactive = no such curve, though single readings can be large; an effect the other way counts as inactive or inconclusive. % is scaled to controls: 0 for no effect and ±100 for the full control effect.

SMILES | TDP1 cell CPT | IL1B secr inh | ELG1 DNA repair | RORgamma inh | Gal4-VP16 FLuc | TDP1 cell noCPT
COc1cccc(OC)c1CN1CCC2(CCC(CNC(=O)c3ccccc3)O2)CC1 (stereo unspecified) | 8.6% | nt | nt | nt | nt | -23.5%
CCOC(=O)c1sc2nc(C)nc(NCc3ccc(Cl)cc3)c2c1C | 11.6µM* | -66.8* | 11.6µM* | ? | -8.8% | 20.6µM*
COc1ccc(CNC(=O)c2ccc(S(=O)(=O)N3CC(C)CC(C)C3)cc2)cc1OC (stereo unspecified) | ? | -0.3 | nt | nt | nt | ?
COc1ccc(Cc2c(C)nn(-c3nc(C)c(C(=O)Nc4cccc(C(C)=O)c4)s3)c2C)cc1 | 9.2µM* | nt | nt | nt | nt | 11.6µM*
CN(c1ccc(C(=O)N2CCCCC2)cc1)S(=O)(=O)c1ccccc1 | 13µM* | -12.8 | ? | ? | ? | 8.2µM*
C=CCOc1ccc(C2=NOC(C(=O)Nc3ccc4c(c3)OCCO4)C2)cc1 (stereo unspecified) | -21.4% | -17.1 | 0.0% | 34.5% | -7.0% | -10.6%
COc1ccc(CNc2nc(NCc3ccc(OC)c(OC)c3)n(C(=O)c3cccs3)n2)cc1OC | 16.4µM* | ? | ? | ? | 4.7% | 14.6µM*
Cc1ccc(C(=O)Nc2c(C)nc3ccccn3c2=O)cc1C | -22.4% | nt | nt | nt | nt | -22.5%
NC1=NC[C@H](c2ccccc2)N1CCCCC1CCCCC1 | 5.17µM* | -82.9* | -18.3% | -0.8% | -2.2% | 7.31µM*
NCCN(Cc1ccc(Cl)c(Cl)c1)c1ccc(Br)cn1 | 3.98µM* | nt | nt | nt | nt | 3.98µM*
O=C(COc1cccc2c1CCN(Cc1ccc(Br)cc1)C2=O)N1CCOCC1 | ? | -62.9* | 7.3µM* | 30.6% | 2.8% | 23.1µM*
S=c1nc2[nH]c3ccccc3c2n[nH]1 | 4.1% | 17.9 | nt | nt | nt | ?
COc1ccc(CCN2CCCC(CN(C)C(=O)c3ccoc3C)C2)cc1 (stereo unspecified) | -18.6% | i | ? | -0.5% | -8.9% | -28.6%
Nc1nnc(CCCCCc2nnc(N)s2)s1 | 7.1% | -1.5 | 20.5% | -17.0% | 0.7% | -4.1%
CC1CCCN(Cc2nc(Cc3ccccc3Cl)no2)C1 (stereo unspecified) | 5.3% | 22.1 | ? | 13.3% | 16.8% | ?
Cc1cc2oc(=O)cc(CN3CCOCC3)c2cc1O | 0.6% | 28.5 | 1.4% | 3.7% | -13.1% | -6.5%
Cn1ccnc1C1CCCCN1C(=O)CN1Cc2ccccc2OC(c2ccccc2F)C1 (stereo unspecified) | -10.7%[9.04 µM] | nt | nt | nt | nt | ?
Cc1nc2cnc(OCc3ccccc3)nc2n(C)c1=O | 11.4% | nt | nt | ? | 17.9% | 4.0%
O=c1[nH]c(=O)n(-c2ccc(F)cc2)c2c1C(C(F)(F)F)(C(F)(F)F)N=C(c1ccc(F)cc1)N2 | 4.61µM* | ? | ? | -26.0% | 15.8µM* | 3.26µM*
O=C(C1=C[C@@H](c2ccc(Br)cc2)C[C@@H](OCc2ccc(CO)cc2)O1)N1CCN(Cc2ccc3c(c2)OCO3)CC1 | ? | -25.2 | ? | ? | 4.1% | 18.4µM*
COc1ccc(NC(=O)COc2cccc3c2CCNC3=O)cc1 | ? | 1.2 | 27.7% | nt | nt | -22.7%
O=C(NC(=S)NNC(=O)c1ccco1)c1ccc(Br)cc1 | ? | 34.7 | -1.4% | 12.6µM* | ? | ?
CCOC(=O)Cn1c(=O)n(CC2CCCO2)c2nc(-c3ccccc3OC)nc(C(N)=O)c21 (stereo unspecified) | -20.6% | nt | nt | nt | nt | -15.5%
CC(C)Oc1ccc(C(=O)NCC(c2ccc(N(C)C)cc2)N2CCc3ccccc32)cc1 (stereo unspecified) | 9.2µM* | nt | nt | nt | nt | 20.6µM*
O=C(c1ccccc1)c1cc[n+]([O-])cc1 | -0.8% | 11.1 | 14.4% | 37.2% | 0.4% | -4.9%
SMILES | TDP1 cell CPT | IL1B secr inh | ELG1 DNA repair | RORgamma inh | Gal4-VP16 FLuc | TDP1 cell noCPT
CCOC(=O)C1=NN(c2ccccc2)C2(S1)SC(C(C)=O)=C(C)N2c1ccccc1 (stereo unspecified) | ? | -20.1 | -3.9% | -21.3% | 13.4% | 14.6µM*
Cc1cc(C)c(S(=O)(=O)N2CCN=C2c2ccccc2)c(C)c1 | ? | 19.6 | -1.4% | -19.5% | -18.3% | 16.4µM*
O=C(COC(=O)c1nc(Cl)ccc1Cl)NCc1cccs1 | 14.8% | 26.9 | 0.6% | nt | nt | -7.3%
C=CCC1C=CCC(CC=C)N1C(=O)c1ccccc1[N+](=O)[O-] (stereo unspecified) | 13µM* | -18.5 | 5.7% | 2.2% | -1.5% | ?
CCOC(=O)c1cc(-c2ccc(OC)cc2)n(CCC(=O)NCCc2ccccc2)c1C | 20.6µM* | nt | nt | nt | nt | 18.4µM*
O=c1cc(N2CCN(c3cccc(Cl)c3)CC2)[nH]c(=O)n1C1CCCCC1 | ? | 6.1 | 10.9% | 22.3% | -6.4% | 1.64µM*
Cc1nc(N2CCN(c3ccccc3O)CC2)c2c(-c3ccccc3)csc2n1 | ? | -61.5* | 18.3µM* | ? | 1.8% | 16.4µM*
CS(=O)(=O)N(CC(=O)Nc1cccc(Br)c1)Cc1ccccc1 | -14.7% | ? | -11.5% | -6.6% | 1.3% | ?
CN(CC(=O)Nc1ccccc1Cl)C(=O)Cn1nnc(-c2ccc(F)cc2)n1 | -9.8% | -5.7 | -8.3% | nt | nt | ?
Cc1nccn1CCCN1C(=O)OC2(CCCCC2)C1(C)O (stereo unspecified) | ? | 16.7 | 8.7% | 7.8% | -11.0% | 20.6µM*
CCC(NC(C)C)C(O)c1ccc(O)c(O)c1 (stereo unspecified) | ? | -17.6 | 9.8% | 1.7% | -12.6% | ?
Brc1ccc(/C=N/Nc2nc3ccccc3o2)cc1 | -23.7% | -10.4 | ? | 8.91µM* | ? | -3.6%
CC1OC23CCCCC2C(C#N)(C(=N)O3)C1(C#N)C#N (stereo unspecified) | ? | ? | -1.8% | -2.5% | 2.4% | ?
COCc1nc2ccccc2n1Cc1ccc(Br)cc1 | -20.9% | 23.1 | ? | 10µM* | ? | ?
CCC(NC(=O)Nc1nccs1)(C(F)(F)F)C(F)(F)F | 4.1% | 99.2 | -16.9% | 1.3%[10 µM] | 0.0% | -15.2%
O=C(O)c1cc(N/N=C/c2c(O)ccc3ccccc23)ccc1Cl | -23.8% | 19.4 | ? | 20.2% | -23.1% | 10.4%
CCCS(=O)(=O)c1ncc(Cl)c(C(=O)Nc2c(C(=O)c3ccccc3)oc3ccccc23)n1 | -2.9% | nt | nt | nt | nt | ?
CCC(=O)N1c2ccccc2C(C)(c2ccccc2)CC1(C)C (stereo unspecified) | -15.8% | nt | nt | nt | nt | -28.4%
CC(=O)NCCc1nc2ccccc2n1CCCCOc1ccccc1 | ? | 39.4 | -17.6% | 37.4% | -9.6% | 13µM*
Cn1c(/C=C/c2ccc(Cl)cc2Cl)c([N+](=O)[O-])c(=O)n(C)c1=O | 8.2µM* | -4.4 | ? | 11.2µM* | ? | 5.17µM*
CCOC(=O)C1C(=O)C=C(/C=C/c2ccc(N(C)C)cc2)CC1c1ccccc1 (stereo unspecified) | 11.6µM* | 7.9 | 1.8% | ? | 8.0% | ?
Cc1ccc(CN(C)C2CCN(C)CC2)cc1 | ? | -18.8 | 5.2% | 39.0% | -0.8% | -18.5%

Screening data from PubChem.
